Bioassay records deposited in PubChem BioAssay by several laboratories.
FID counter – counter-screen for HCV NS3 helicase inhibitors: DNA intercalator displacement; DNA fluorescent intercalator displacement, fluorescence; inhibition, % at 7.9 µM; actives 0.17% (n = 290,000); AID 1845; in the data active = inhibition above about 37%;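 note: higher means more ethidium bromide displaced from hairpin DNA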
TMEM16A inh – mouse TMEM16A channel inhibition, primary screen; HEK293 TMEM16A/YFP iodide influx fluorescence, ionomycin; normalized B-score (activity score, 25-100; higher = stronger inhibition) at 10 µM; actives 1.2% (n = 310,000); Q8BHY3;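 active = ratio plate-corrected score three or more library SD toward inhibition, starting fluorescence score within five deviations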;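 note: score derived from kinetic fluorescence span divided by baseline fluorescence per well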
PP1 inh – PP1-alpha (human) inhibition in PP5 counter-screen | inhibition, % at 6.7 µM | AID 2235 | purified PP1alpha, OMFP fluorescence | P62136 | actives 0.9% (n = 320,000);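 active = inhibition above the mean inhibition of all tested compounds plus 3 SD, computed separately for each screening campaign, cut at about 15% in these data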
Target sequence (P62136 whole entry, looked up): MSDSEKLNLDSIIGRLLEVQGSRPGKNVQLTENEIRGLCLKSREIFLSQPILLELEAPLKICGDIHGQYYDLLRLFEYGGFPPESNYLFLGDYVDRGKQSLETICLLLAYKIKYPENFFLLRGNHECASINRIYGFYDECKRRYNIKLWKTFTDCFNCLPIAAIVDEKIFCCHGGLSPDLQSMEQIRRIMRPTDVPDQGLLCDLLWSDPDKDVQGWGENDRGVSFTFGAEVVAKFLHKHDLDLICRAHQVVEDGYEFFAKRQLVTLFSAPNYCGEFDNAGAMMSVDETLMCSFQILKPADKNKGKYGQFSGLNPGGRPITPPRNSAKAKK
PP5 primary – blocks human protein phosphatase 5 activity | P53041 | purified PP5c, OMFP substrate fluorescence | inhibition, % at 6.7 µM | actives 0.18% (n = 320,000);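 active = inhibition above the campaign's mean inhibition across all tested compounds plus 3 SD, cut at about 9.5% in these data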
TMEM16A act – activates or potentiates the mouse TMEM16A chloride channel. Q8BHY3. HEK293 TMEM16A/YFP-H148Q/I152L, iodide quench fluorescence; active compounds read low. B-score at 10 µM. actives 0.3% (n = 340,000);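 active = fluorescence-ratio B-score plate-corrected deviation score at least 3 library SD below zero, with starting fluorescence score within 5 deviations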;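 note: channel opened by trigger with iodide after compound preincubation; score built on the fluorescence ratio of max minus min over baseline; more negative score means more quench and so TMEM16A activation or potentiation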
PREPL inhibitor – inhibits the human prolyl oligopeptidase-like enzyme | Q4J6C6 | recombinant PREPL, fluorescence polarization activity-based probe | inhibition, % at 5.96 µM | actives 0.68% (n = 320,000); in the data active = inhibition above about 43%
PP1 confirm – human PP1 phosphatase inhibition, confirmation; purified PP1alpha, OMFP substrate fluorescence; actives 52% (n = 1,900); AID 2358; shares compounds with PP1 inh; inhibition, % at 6.7 µM;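 active = mean PP1 inhibition above a set limit taken from the earlier primary screen, cut at about 15% in these data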
PP5 inh counter – inhibits human PP5 phosphatase in PP1 counter-screen. shares compounds with PP1 inh. purified PP5c, OMFP fluorescence. inhibition, % at 6.7 µM. actives 4% (n = 1,900). AID 2360;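 active = mean PP5 inhibition over triplicate wells above about 9.5% taken from the earlier PP1 screen, limit read from the data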
Each line names hits and unclear results; the compound was inactive in the other large screens (follow-up assays come after a bar, where shown). Compounds with a hit are over-represented: about 2.7% of the library has one in this group of screens.

O=C(N=Nc1c(O)[nH]c2ccccc12)c1cccs1	none
CN1CCN(C2Cc3cc(Cl)ccc3Sc3cc(F)ccc32)CC1 (stereo not drawn)	none (no result: FID counter)
O=C1c2ccccc2C(=O)N1CC(O)Cn1nnc2ccccc21 (stereo not drawn)	none
O=C1COc2ccc(C(=O)COC(=O)/C=C/c3ccc(Br)o3)cc2N1	PP1 inh 21.9 (no result: FID counter) | PP1 confirm 25.6 | PP5 inh counter inactive
CCN(CC)S(=O)(=O)c1cccc(N=NC2=C(O)CCCC2=O)c1	PP1 inh 57 | PP1 confirm inactive | PP5 inh counter inactive
COc1ccc(C2C(C(C)=O)=C(O)C(=O)N2c2ccc(Br)cc2)cc1 (stereo not drawn)	PP1 inh 18 | PP1 confirm 17 | PP5 inh counter inactive
Cc1ccc(C2C(/C=C3/SC(=S)NC3=O)=C(c3cccs3)Oc3ccccc32)cc1 (stereo not drawn)	PP1 inh 31.1 | PP1 confirm 21.7 | PP5 inh counter inactive
CN(Cc1nccn1C)C(=O)CC1C(=O)NCCN1CC(c1ccccc1)c1ccccc1 (stereo not drawn)	none
COc1cc(OC)cc(C(=O)NCC2CCCN(C(=O)c3csc(C)n3)C2)c1 (stereo not drawn)	none
Cc1cccc(NC(=O)C2CCN(S(=O)(=O)c3cccc4nonc34)CC2)c1	none
CCC1CSC(Nc2ccc(C(=O)/C=C/c3ccc(OC)c(OC)c3)cc2)=N1 (stereo not drawn)	none
CCCCCCCCOC(=O)c1cc([N+](=O)[O-])c(Sc2ncnc3nc[nH]c23)c([N+](=O)[O-])c1	none (no result: FID counter, TMEM16A inh, PP1 inh, PP5 primary, PREPL inhibitor)
CC1(C)Cc2c(sc3c2c(=N)n(Cc2ccco2)c(=O)n3CC(=O)Nc2cccc(Cl)c2)CO1	PP1 inh 20 | PP1 confirm inactive | PP5 inh counter inactive
COc1ccc(NC(=O)NNC(=O)COc2ccc3cc(Br)ccc3c2)cc1OC	PP1 inh 25 | PP1 confirm 25 | PP5 inh counter inactive
O=C(NCC1CCCO1)NC1(C(F)(F)F)Oc2ccccc2O1 (stereo not drawn)	none
O=C(NCCC1CCCCN1S(=O)(=O)c1ccc(Cl)cc1)C(=O)NCc1cccnc1 (stereo not drawn)	PP1 inh 52.3 (no result: FID counter) | PP1 confirm inactive | PP5 inh counter inactive
CCC(CC)=N/N=C/c1c(O)n(CC)c2cc(C3=NNC(=O)CC3)ccc12	none
O=C(O)c1ccccc1-c1nc2cc(Cl)ccc2c(=O)n1O	PP1 inh 22 | PP1 confirm 24 | PP5 inh counter inactive
CC(=O)Nc1ccc(S(=O)(=O)N2CCC(C(=O)NCCC(=O)NCc3ccncc3)CC2)cc1	none
COc1ccc(OC)c(CC(=O)Nc2ccc3c(c2)CCC3)c1	none
CCOC(=O)c1ccc(-n2c(O)c(/C=N/NC(=O)C3COc4ccccc4O3)c3ccccc3c2=O)cc1 (stereo not drawn)	PP1 inh 30.9 | PP1 confirm 32.7 | PP5 inh counter inactive
Cn1cc(CN2CCC(n3nccc3NC(=O)C3CCCC3)CC2)cn1	none (no result: PP1 inh, PP5 primary, PREPL inhibitor)
O=[N+]([O-])c1ccc(CCNc2cccc3ccccc23)c([N+](=O)[O-])c1	PP1 inh 25.1 | PP1 confirm 24.1 | PP5 inh counter inactive
Cc1[nH]c(=O)[nH]c(=O)c1CSc1nnc(CCCCCNC(=O)OC(C)(C)C)o1	PP1 inh 23 | PP1 confirm inactive | PP5 inh counter inactive
CC1(C)C[C@H]2C3=CCC4[C@@]5(C)CC[C@H](O[C@@H]6O[C@H](C(=O)O)[C@@H](O)[C@H](O)[C@H]6O)[C@@](C)(CO)C5CC[C@@]4(C)[C@]3(C)C[C@H](O)[C@@]2(CO)[C@@H](O)[C@@H]1O (stereo partly drawn)	none (no result: FID counter, TMEM16A inh, PP1 inh, PP5 primary)
CSc1nnc(N2C(=O)C(O)=C(C(=O)c3ccc(C)o3)C2c2ccc(C)cc2)s1 (stereo not drawn)	PP1 inh 29.7, TMEM16A act -4.8 | PP1 confirm 24.5 | PP5 inh counter inactive
Nc1[nH]n2c(=O)cc(-c3ccccc3)nc2c1N=Nc1ccc2c(c1)OCO2	none (no result: TMEM16A act)
N#C/C(=C/c1ccc(-c2ccc(S(N)(=O)=O)cc2)o1)c1nc2ccccc2s1	PP1 inh 20 | PP1 confirm 22 | PP5 inh counter inactive
Cc1sc2nc(CN3CCCC3)nc(N3CCN(S(=O)(=O)c4cccs4)CC3)c2c1C	PP1 inh 27 | PP1 confirm inactive | PP5 inh counter inactive
COC(=O)c1c(C)[nH]c(C(=O)OCc2csc(CC(=O)Nc3ccccc3C)n2)c1C	none (no result: FID counter, TMEM16A inh, PP1 inh, PP5 primary)
Cc1[nH]c(=O)nc(SCc2ccc(Cl)c(Cl)c2)c1C#N	none
CN(C)S(=O)(=O)c1ccc(NC(=O)C2CC3C=CC2C3)cc1 (stereo not drawn)	none
COc1ccc(CC(=O)NNC(=O)c2cc(Cl)ccc2OC)cc1	none (no result: FID counter, TMEM16A inh, PP1 inh, PP5 primary, PREPL inhibitor)
O=C1NC(=S)SC1=Cc1ccccc1Cl	none (no result: FID counter, TMEM16A inh, PP1 inh, PP5 primary, PREPL inhibitor)
CN(CC1CCCO1)S(=O)(=O)c1ccc(C(=O)Nc2nc3cc4c(cc3s2)OCO4)cc1 (stereo not drawn)	PP1 inh 23 | PP1 confirm 26 | PP5 inh counter inactive
C#CCNC(=O)C1=C[C@@H](c2csc3ccccc23)C[C@@H](OCc2ccc(CO)cc2)O1	PP1 inh 73 | PP1 confirm inactive | PP5 inh counter inactive
CCCCCCN(C(=O)CCCCCN1C(=O)NC(c2ccc(-c3ccccc3)cc2)C(C(=O)OCc2ccccc2)=C1C)C(C(=O)NCCCC)c1ccc(OCC(=O)OC)cc1 (stereo not drawn)	PP1 inh 30 (no result: TMEM16A act) | PP1 confirm 20 | PP5 inh counter inactive
Cc1cc(NC(c2ccc(Cl)cc2)c2ccc3cccnc3c2O)no1 (stereo not drawn)	PP1 inh 21.6 | PP1 confirm 15.3 | PP5 inh counter inactive
O=C(Nc1cccc([N+](=O)[O-])c1)NN1CCCCCC1	none (no result: FID counter, TMEM16A inh, PP1 inh, PP5 primary, PREPL inhibitor)
Cc1cc(OCC(=O)Nc2ccc(N3CCCC3)cc2)cc(C)c1Cl	PP1 inh 17.7 | PP1 confirm inactive | PP5 inh counter inactive
O=C(CCN1C(=O)/C(=C\c2ccccc2F)SC1=S)Nc1ccc(C(=O)O)c(O)c1	PP1 inh 20 | PP1 confirm 20 | PP5 inh counter inactive
CC(C)C(=O)NC(c1ccc(Cl)cc1Cl)c1ccc2cccnc2c1O (stereo not drawn)	PP1 inh 26.9 | PP1 confirm 19.7 | PP5 inh counter inactive
CCCC(=O)NC(c1ccc(C(C)C)cc1)c1ccc2cccnc2c1O (stereo not drawn)	PP1 inh 26.4 | PP1 confirm 23.4 | PP5 inh counter inactive
Cc1csc2nc(O)c(C(=O)NC3CCCCC3)c(=O)n12	none (no result: FID counter)
CCCNC(=O)c1ccc(N2CCC3(CC2)CC(c2ccccc2)=NO3)c(NC(=O)c2ccco2)c1	none
Cc1cc(NC(=O)c2cc(-c3ccc(OC(C)C)cc3)nc3ccccc23)no1	none
O=C(c1cccc(NC2=NC3CS(=O)(=O)CC3S2)c1)N1CCN(c2ncccn2)CC1 (stereo not drawn)	none
Oc1cccc2cc3cccc(O)c3c(O)c12	PP1 inh 35 | PP1 confirm 24 | PP5 inh counter inactive
CC1CCCN(S(=O)(=O)c2ccc(C(=O)Nc3nnc(C4CC4)o3)cc2)C1 (stereo not drawn)	PP1 inh 26.4 | PP1 confirm 16.2 | PP5 inh counter inactive
O=C(N/C(=C/c1ccc(Br)cc1)C(=O)N1CCCC1=O)c1ccco1	none
